Experimental data published in PubChem BioAssay AID1159580 (chemical genetic matrix, 2015).
“And” between values parts separate entries of the source, which are not always exact repeats. Equal entries are not always repeated. Hit rate of the full screen: of about 5,500 compounds, about 2,000 (36%) were called active. About 18% were inconclusive and are not listed. No stated cut-off is given here; in the data, active means normalized growth mostly below about 0.91 (no sharp cut-off); inconclusive means no clear call, values can overlap the other calls; inactive means mostly above about 0.92. The list shows a part of the results.

Test: chemical genetic growth profiling, strain panel (AID 1159580);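 further: tested at 20 µM; growth read once vehicle control cultures reached saturation at 30 °C; 1 = growth at the plate median or of vehicle wells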
Details: S. cerevisiae deletion strains, growth OD

Measured: normalized growth

COC(=O)CCC(C)C1CCC2C3CC[C@@H]4C[C@H](O)CC[C@]4(C)C3C[C@H](O)[C@]12C (stereo partly drawn)
0.923 (inactive) and 0.843 (active): locus YHR030C, strain SLT2, stronger effect = lower value
inactive: locus YAL013W, strain DEP1, stronger effect = lower value 0.983 | locus YAL026C, strain drs2, stronger effect = lower value 1 | locus YAL030W, strain snc1, stronger effect = lower value 0.987 | locus YBR009C, strain hhf1, stronger effect = lower value 0.925 | locus YBR021W, strain FUR4, stronger effect = lower value 1.01 | locus YBR171W, strain sec66, stronger effect = lower value 1.01 | locus YBR229C, strain ROT2, stronger effect = lower value 0.998 | locus YBR231C, strain swc5, stronger effect = lower value 0.978 | locus YBR279W, strain paf1, stronger effect = lower value 0.996 | locus YCL011C, strain gbp2, stronger effect = lower value 0.966 | locus YCL016C, strain dcc1, stronger effect = lower value 0.967 | locus YCL029C, strain bik1, stronger effect = lower value 1.01 | locus YCL061C, strain MRC1, stronger effect = lower value 0.992 | locus YCL069W, strain vba3, stronger effect = lower value 1.01 | locus YCR088W, strain abp1, stronger effect = lower value 1 | locus YDL005C, strain med2, stronger effect = lower value 0.983 | locus YDL035C, strain GPR1, stronger effect = lower value 0.989 | locus YDL040C, strain nat1, stronger effect = lower value 0.985 | locus YDL074C, strain BRE1, stronger effect = lower value 0.849 | locus YDL101C, strain DUN1, stronger effect = lower value 0.973 | locus YDL134C, strain PPH21, stronger effect = lower value 0.951 | locus YDL185W, strain tfp1, stronger effect = lower value 1.02 | locus YDL192W, strain arf1, stronger effect = lower value 0.922 | locus YDR001C, strain nth1, stronger effect = lower value 0.996 | locus YDR069C, strain doa4, stronger effect = lower value 1.04 | locus YDR101C, strain arx1, stronger effect = lower value 1 | locus YDR162C, strain NBP2, stronger effect = lower value 0.928 | locus YDR297W, strain sur2, stronger effect = lower value 0.986 | locus YDR318W, strain mcm21, stronger effect = lower value 0.993 | locus YDR334W, strain swr1, stronger effect = lower value 1.01 | locus YDR335W, strain msn5, stronger effect = lower value 0.975 | locus YDR388W, stronger effect = lower value 1.02 | locus YDR502C, strain sam2, stronger effect = lower value 1.02 | locus YEL003W, strain gim4, stronger effect = lower value 0.99 | locus YEL037C, strain rad23, stronger effect = lower value 1.01 | locus YEL061C, strain CIN8 (second series), stronger effect = lower value 0.999 | locus YEL061C, strain CIN8, stronger effect = lower value 0.975 | locus YER015W, strain faa2, stronger effect = lower value 1 | locus YER016W, strain bim1, stronger effect = lower value 0.962 | locus YER110C, stronger effect = lower value 1.02 | locus YER111C, strain swi4, stronger effect = lower value 0.996 | locus YER155C, strain BEM2, stronger effect = lower value 0.955 | locus YER167W, strain BCK2, stronger effect = lower value 1.01 | locus YFR010W, strain ubp6, stronger effect = lower value 1.04 | locus YGL078C, strain dbp3, stronger effect = lower value 1.02 | locus YGL086W, strain mad1, stronger effect = lower value 0.997 | locus YGL167C, strain pmr1, stronger effect = lower value 0.971 | locus YGL173C, strain kem1, stronger effect = lower value 0.992 | locus YGL227W, strain vid30, stronger effect = lower value 1 | locus YGL240W, strain doc1, stronger effect = lower value 0.928 | locus YGL248W, strain PDE1, stronger effect = lower value 0.95 | locus YGL253W, strain hxk2, stronger effect = lower value 0.985 | locus YGR135W, strain pre9, stronger effect = lower value 1.01 | locus YGR252W, strain gcn5, stronger effect = lower value 0.887 | locus YHR027C, strain rpn1, stronger effect = lower value 1 | locus YHR079C, strain IRE1 (second series), stronger effect = lower value 1 | locus YHR094C, strain hxt1, stronger effect = lower value 1.03 | locus YHR129C, strain ARP1, stronger effect = lower value 0.955 | locus YHR200W, strain rpn10, stronger effect = lower value 1.02 | locus YIL066C, strain RNR3, stronger effect = lower value 0.923 | locus YIL073C, strain SPO22, stronger effect = lower value 1.27 | locus YIL125W, strain kgd1, stronger effect = lower value 1.01 | locus YIR030C, strain dcg1, stronger effect = lower value 1.01 | locus YJL092W, strain hpr5, stronger effect = lower value 1 | locus YJL115W, strain asf1, stronger effect = lower value 1.01 | locus YJL129C, strain trk1, stronger effect = lower value 0.934 | locus YJL134W, strain LCB3, stronger effect = lower value 1.01 | locus YJL154C, strain vps35, stronger effect = lower value 1.01 | locus YJL164C, strain tpk1, stronger effect = lower value 0.957 | locus YJL168C, strain set2, stronger effect = lower value 1.01 | locus YJL187C, strain SWE1 (second series), stronger effect = lower value 0.979 | locus YJL187C, strain SWE1, stronger effect = lower value 0.995
0.819 (inactive) and 0.826 (active): locus YJL095W, strain BCK1, stronger effect = lower value
active: locus YAL021C, strain ccr4, stronger effect = lower value 1.11 [resistant] | locus YBL061C, strain skt5, stronger effect = lower value 0.9 | locus YBR023C, strain chs3, stronger effect = lower value 0.909 | locus YDR137W, strain rgp1, stronger effect = lower value 0.754 | locus YDR159W, strain sac3, stronger effect = lower value 0.757 | locus YDR195W, strain ref2 0.802 | locus YDR392W, strain spt3, stronger effect = lower value 0.331 | locus YER155C, strain BEM2 (second series), stronger effect = lower value 0.746 | locus YGR229C, strain SMI1, stronger effect = lower value 0.709 | locus YHR013C, strain ard1, stronger effect = lower value 1.34 [resistant] | locus YHR079C, strain IRE1, stronger effect = lower value 0.826 | locus YHR142W, strain chs7, stronger effect = lower value 0.819 | locus YJL095W, strain BCK1 (second series), stronger effect = lower value 0.867 | locus YJL166W, strain qcr8, stronger effect = lower value 0.892
